Among the data in PubChem BioAssay are growth inhibition, inhibition and outcome values, retold here.

Values without a mark were called inactive. For some assays here: Results with a measured potency or affinity are listed apart. Activity calls are given as the source filed them. Unless noted, the rule behind the calls is not given here.

The nature of assay [1]: antimalarial activity against Dd2 strain (AID 2302;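 active = growth inhibition above 50% at the single 2 µM test dose, taken to imply half-maximal potency below 2 µM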;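 note: 0% = DMSO untreated growth and 100% = chloroquine plus artemisinin killed control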). The settings on record: P. falciparum Dd2 in RBCs, LDH growth readout, 72 h; at 2 µM; hits give high values.
The nature of assay [2]: human hepatoma cell viability loss – ATP luminescence, cytotoxicity control for P. falciparum antimalarial project, primary screen (AID 2303;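 active = inhibition above 50%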;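 note: 0% = DMSO wells and 100% = digitonin-killed cells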). The settings on record: HepG2 viability, 24-48 h, at 10 µM, hits give high values.
Assay [3] deals with L-lactate dehydrogenase (Plasmodium falciparum (isolate CDC / Honduras)) (UniProt Q27743). The experiment in a line: PfLDH activity inhibition – cell lysate, 3D7 strain, counter-screen for P. falciparum growth inhibition project (AID 2304).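 Note: 0% = vehicle and 100% = reference inhibitor.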 The settings on record: P. falciparum 3D7 crude extract, LDH APAD/NBT absorbance; at 2 µM; hits give high values.
Assay [4] can be described thus: inhibition of 3D7 malaria parasite growth – strain 3D7 (AID 2306).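 Note: 0% = DMSO wells and 100% = chloroquine plus artemisinin control wells.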 Conditions: P. falciparum 3D7 erythrocytic growth, LDH absorbance, 72 h; at 2 µM; hits give high values.
In assay [5] the target is Calcium-dependent protein kinase 1 (Plasmodium falciparum (isolate 3D7)) (UniProt P62344). The assay is described as follows: PfCDPK1 kinase inhibitors, biochemical, TCAMS library (AID 1159585; cut-off not given, nearly all actives have IC50 up to about 0.98 µM;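 note: inhibitors leave more ATP so luminescence rises with inhibition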). The settings on record: recombinant PfCDPK1, Kinase-Glo ATP depletion luminescence. For orientation: In Kinase-Glo more light means more ATP remaining.
The target of assay [6] is Plasmodium falciparum protein kinase 6 (PK6, PF3D7_1337100) (UniProt Q8IDW1). The experiment in a line: PfPK6 kinase inhibitors, biochemical, TCAMS library (AID 1159586). The settings on record: recombinant PfPK6, Kinase-Glo ATP depletion luminescence.
The target of assay [7] is Protein kinase 7 (PK7), Plasmodium falciparum 3D7 (PF3D7_0213400) (UniProt Q7YTF7). The assay is described as follows: inhibition of Plasmodium PK7 catalytic activity – biochemical, TCAMS antimalarial set, Kinase-Glo luminescence (AID 1159587). Conditions: recombinant PfPK7, Kinase-Glo ATP depletion luminescence.
The target in assay [8] is Calcium-dependent protein kinase 4 (Plasmodium falciparum (isolate 3D7)) (UniProt Q8IBS5). The assay is described as follows: PfCDPK4 kinase inhibitors, biochemical, TCAMS library (AID 1159588; cut-off not given, nearly all actives have IC50 up to about 0.91 µM). The settings on record: recombinant PfCDPK4, Kinase-Glo ATP depletion luminescence.
Calcium-dependent protein kinase 4 (Plasmodium falciparum (isolate 3D7)), sequence (Q8IBS5 whole entry, looked up): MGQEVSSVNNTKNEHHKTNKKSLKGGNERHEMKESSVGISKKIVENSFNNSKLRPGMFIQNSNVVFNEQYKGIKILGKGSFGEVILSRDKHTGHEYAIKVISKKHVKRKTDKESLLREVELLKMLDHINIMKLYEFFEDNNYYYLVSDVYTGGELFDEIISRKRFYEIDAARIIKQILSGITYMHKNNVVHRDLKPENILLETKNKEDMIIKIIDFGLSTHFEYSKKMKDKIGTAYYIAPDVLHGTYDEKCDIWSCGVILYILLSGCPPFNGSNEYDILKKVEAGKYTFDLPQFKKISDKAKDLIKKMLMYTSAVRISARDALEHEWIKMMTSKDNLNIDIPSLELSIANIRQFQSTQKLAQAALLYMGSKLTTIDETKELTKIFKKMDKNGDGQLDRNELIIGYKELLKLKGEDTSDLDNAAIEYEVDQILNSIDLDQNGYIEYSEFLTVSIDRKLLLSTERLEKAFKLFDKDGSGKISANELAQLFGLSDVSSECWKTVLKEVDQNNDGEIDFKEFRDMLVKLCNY

Protein kinase 7 (PK7), Plasmodium falciparum 3D7 (PF3D7_0213400), sequence (Q7YTF7 1-343): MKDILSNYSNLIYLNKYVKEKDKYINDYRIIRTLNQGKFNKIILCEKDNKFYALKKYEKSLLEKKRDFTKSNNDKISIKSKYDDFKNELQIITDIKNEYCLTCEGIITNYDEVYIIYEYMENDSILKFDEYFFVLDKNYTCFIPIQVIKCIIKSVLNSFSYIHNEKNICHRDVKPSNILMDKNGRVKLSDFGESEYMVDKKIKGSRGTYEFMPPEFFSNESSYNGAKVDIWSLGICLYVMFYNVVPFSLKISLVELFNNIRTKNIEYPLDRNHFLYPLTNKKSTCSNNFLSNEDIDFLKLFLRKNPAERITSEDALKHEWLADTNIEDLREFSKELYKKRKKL
Plasmodium falciparum protein kinase 6 (PK6, PF3D7_1337100), sequence (Q8IDW1 1-305): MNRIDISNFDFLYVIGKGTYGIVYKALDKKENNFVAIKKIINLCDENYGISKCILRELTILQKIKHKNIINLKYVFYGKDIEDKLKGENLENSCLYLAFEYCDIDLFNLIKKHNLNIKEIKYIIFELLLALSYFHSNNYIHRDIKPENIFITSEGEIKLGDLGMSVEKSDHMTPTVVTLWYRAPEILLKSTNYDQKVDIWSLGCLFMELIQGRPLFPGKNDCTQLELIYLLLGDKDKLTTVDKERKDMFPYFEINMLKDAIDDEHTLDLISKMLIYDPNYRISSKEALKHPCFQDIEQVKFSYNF
L-lactate dehydrogenase (Plasmodium falciparum (isolate CDC / Honduras)), sequence (Q27743 whole entry, looked up): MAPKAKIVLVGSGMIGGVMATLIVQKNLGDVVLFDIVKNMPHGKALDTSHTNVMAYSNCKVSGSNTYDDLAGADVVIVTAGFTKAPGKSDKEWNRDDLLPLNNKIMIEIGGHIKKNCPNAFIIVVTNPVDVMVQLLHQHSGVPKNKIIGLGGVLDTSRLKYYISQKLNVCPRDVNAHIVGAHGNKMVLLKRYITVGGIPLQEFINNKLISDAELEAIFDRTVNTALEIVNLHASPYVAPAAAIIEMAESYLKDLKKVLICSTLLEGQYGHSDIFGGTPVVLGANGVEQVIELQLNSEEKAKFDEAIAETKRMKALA
Calcium-dependent protein kinase 1 (Plasmodium falciparum (isolate 3D7)), sequence (P62344 whole entry, looked up): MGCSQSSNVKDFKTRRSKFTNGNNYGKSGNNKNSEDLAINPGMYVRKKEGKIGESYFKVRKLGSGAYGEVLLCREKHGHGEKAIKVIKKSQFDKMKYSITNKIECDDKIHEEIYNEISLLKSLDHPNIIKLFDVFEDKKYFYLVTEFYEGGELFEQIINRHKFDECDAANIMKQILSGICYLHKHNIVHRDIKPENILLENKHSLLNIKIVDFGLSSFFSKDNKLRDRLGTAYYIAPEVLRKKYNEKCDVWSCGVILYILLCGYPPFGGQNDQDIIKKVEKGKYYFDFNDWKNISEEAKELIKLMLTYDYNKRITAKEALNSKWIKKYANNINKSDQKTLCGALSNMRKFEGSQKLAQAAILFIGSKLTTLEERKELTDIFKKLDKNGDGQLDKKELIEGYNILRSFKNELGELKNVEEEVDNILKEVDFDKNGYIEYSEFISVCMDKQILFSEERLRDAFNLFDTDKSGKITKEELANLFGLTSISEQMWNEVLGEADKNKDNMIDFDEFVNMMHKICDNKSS

For the molecule `Cc1oc(-c2ccc(Cl)cc2)cc1C(=O)NCCC1CCN(CCCCCNC(=O)/C=C/c2ccc(Cl)c(Cl)c2)CC1`, the growth inhibition in assay [1] was 88% (active); in assay [4], 100% (active). The results for the inhibition in assay [2] and in assay [3] were 100% (active) and -4%, respectively. The result in assay [5], in assay [6], in assay [7] and in assay [8] was inactive.
Turning to `Cc1ccc(Cn2cnc3cc(C(=O)Nc4ccc(-c5cccc(CN(C)C)c5)cc4)ccc3c2=O)o1`, the values for the growth inhibition in assay [1] and in assay [4] were 39% and 99% (active), respectively. Besides, the inhibition is 22% in assay [2] and 4% in assay [3]. In addition, the result in assay [5], in assay [6], in assay [7] and in assay [8] was inactive.
Turning to `O=C(/C=C/c1ccc(C(F)(F)F)cc1)N1CCc2cc3nccc(N4CCN5CCC[C@H]5C4)c3cc21`, the results for the growth inhibition in assay [1] and in assay [4] were 21% and 86% (active), respectively. The inhibition was -7% in assay [2] and -1% in assay [3]. Further, the result in assay [5], in assay [6], in assay [7] and in assay [8] was inactive.
Take `C[C@@H](NC(=O)c1nn(-c2ccc(Cl)cc2)c(=O)c2ccccc12)C(C)(C)C`: the growth inhibition in assay [1] was 20%; in assay [4], 95% (active). Further, the inhibition in assay [2] is 7%; in assay [3], -2%. For the same molecule, the outcome in assay [5], in assay [6], in assay [7] and in assay [8] was inactive.

What is called inhibition is the drop in the measured response relative to a control, in per cent.
